# The supplement of paper PMC10849652
# Targets with a hit are over-represented here; the source holds about 7,900 in all. About 0.6% of all pairs of compound and target were hits. A number with no mark means an inactive call.
# Compound: C#Cc1cccc(Nc2ncnc3cc(OCCOC)c(OCCOC)cc23)c1 [erlotinib]
# Test: log2 fold change, soluble protein after heating vs DMSO (PISA); higher = thermal stabilisation; K562 cells, 10 uM, 30 min; active = over 0.2 and 3.5 SD of the protein, either way, in both replicates (recomputed)
# In short: (§1)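 Quantification of soluble protein used TMTpro 16plex LC-MS/MS, with channel sums equalised. Samples were the supernatant after 21,000xg for 90 min of pooled aliquots from K562 cells (2×10^6 cells/mL) treated with 10 μM compound for 30 min, heated for 3 min over 48°C-58°C, and extracted in PBS with 0.5% NP-40 at 4°C. Values, from duplicates, describe thermal stability against control samples on a log2 fold-change scale.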
# Sequence of UniProt Q53S58 (Q53S58 whole entry, looked up): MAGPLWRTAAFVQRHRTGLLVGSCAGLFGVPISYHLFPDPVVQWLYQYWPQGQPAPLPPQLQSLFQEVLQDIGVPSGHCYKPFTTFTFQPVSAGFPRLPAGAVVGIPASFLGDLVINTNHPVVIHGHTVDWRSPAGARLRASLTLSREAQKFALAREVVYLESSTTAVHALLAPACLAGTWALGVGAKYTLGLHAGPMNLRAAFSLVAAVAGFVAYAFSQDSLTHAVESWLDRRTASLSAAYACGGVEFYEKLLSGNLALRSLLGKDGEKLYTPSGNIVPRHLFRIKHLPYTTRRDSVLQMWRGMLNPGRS
# Sequence of UniProt Q9UHP3 (Q9UHP3 whole entry, looked up): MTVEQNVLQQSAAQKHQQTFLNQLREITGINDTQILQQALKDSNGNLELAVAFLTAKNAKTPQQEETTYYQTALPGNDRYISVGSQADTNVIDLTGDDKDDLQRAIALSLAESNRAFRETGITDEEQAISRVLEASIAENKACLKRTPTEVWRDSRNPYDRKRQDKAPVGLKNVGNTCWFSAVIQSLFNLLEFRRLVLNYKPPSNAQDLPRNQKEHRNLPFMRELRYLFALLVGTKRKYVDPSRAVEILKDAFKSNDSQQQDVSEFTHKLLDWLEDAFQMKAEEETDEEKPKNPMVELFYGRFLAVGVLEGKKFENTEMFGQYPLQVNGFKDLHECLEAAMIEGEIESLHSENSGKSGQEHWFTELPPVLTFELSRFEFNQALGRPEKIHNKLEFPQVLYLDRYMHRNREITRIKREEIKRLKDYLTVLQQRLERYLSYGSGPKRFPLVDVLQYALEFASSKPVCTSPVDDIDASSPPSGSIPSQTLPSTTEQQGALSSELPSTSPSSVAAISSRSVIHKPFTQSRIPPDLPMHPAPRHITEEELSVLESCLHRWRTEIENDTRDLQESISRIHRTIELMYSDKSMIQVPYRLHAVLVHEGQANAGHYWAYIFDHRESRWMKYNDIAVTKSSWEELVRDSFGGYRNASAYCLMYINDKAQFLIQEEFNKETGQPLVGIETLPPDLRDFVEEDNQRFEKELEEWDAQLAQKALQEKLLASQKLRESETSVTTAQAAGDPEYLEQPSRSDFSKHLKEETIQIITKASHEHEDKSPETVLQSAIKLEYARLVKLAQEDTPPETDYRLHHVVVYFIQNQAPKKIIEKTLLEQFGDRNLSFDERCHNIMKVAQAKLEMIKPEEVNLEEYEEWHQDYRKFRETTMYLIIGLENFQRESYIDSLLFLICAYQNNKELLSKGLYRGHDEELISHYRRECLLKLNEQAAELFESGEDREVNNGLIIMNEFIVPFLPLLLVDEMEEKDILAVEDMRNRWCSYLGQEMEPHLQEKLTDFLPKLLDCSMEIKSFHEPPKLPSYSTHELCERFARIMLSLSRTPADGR
# Sequence of UniProt Q969T4 (Q969T4 whole entry, looked up): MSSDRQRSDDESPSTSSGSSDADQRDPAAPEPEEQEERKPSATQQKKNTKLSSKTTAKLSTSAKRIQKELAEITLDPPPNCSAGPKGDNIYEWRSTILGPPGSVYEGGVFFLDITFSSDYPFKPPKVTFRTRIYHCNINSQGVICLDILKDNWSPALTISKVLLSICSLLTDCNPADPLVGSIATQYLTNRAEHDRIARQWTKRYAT
# Sequence of UniProt Q86UV5 (Q86UV5 whole entry, looked up): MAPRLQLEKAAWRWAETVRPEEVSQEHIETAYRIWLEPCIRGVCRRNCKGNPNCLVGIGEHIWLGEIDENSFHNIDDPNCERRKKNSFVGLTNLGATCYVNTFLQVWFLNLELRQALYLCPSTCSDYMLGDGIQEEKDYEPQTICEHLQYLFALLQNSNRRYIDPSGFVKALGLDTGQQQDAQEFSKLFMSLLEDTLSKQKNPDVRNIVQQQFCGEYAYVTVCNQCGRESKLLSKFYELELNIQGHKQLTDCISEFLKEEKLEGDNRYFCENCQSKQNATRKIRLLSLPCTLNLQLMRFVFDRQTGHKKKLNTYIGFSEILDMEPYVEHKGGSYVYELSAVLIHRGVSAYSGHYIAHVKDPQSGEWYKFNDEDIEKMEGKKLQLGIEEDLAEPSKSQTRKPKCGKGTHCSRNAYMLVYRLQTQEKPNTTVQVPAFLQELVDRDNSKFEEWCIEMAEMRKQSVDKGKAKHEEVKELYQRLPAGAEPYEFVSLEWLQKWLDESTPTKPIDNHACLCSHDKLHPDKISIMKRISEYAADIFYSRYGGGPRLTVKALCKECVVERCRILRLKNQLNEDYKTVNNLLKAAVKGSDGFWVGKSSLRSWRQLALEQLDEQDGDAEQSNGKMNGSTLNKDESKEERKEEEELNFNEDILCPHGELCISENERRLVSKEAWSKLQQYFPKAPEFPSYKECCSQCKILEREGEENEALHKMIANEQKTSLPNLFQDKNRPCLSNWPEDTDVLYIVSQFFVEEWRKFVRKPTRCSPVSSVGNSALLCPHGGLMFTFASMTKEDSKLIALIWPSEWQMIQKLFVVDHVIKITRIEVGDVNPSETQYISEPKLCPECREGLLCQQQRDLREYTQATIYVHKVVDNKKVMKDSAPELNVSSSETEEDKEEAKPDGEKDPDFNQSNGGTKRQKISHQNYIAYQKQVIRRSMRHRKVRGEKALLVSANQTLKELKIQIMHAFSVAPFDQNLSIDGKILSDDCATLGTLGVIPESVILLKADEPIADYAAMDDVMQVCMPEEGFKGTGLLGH
# Sequence of UniProt Q92890 (Q92890 whole entry, looked up): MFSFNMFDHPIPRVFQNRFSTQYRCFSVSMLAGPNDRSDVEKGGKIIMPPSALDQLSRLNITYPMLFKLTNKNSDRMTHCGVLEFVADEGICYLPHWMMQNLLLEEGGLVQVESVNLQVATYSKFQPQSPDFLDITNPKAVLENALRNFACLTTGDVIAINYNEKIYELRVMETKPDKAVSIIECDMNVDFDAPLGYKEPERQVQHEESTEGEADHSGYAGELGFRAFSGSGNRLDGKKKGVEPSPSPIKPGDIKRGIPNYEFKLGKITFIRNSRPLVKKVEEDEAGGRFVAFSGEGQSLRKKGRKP
# Sequence of UniProt O43396 (O43396 whole entry, looked up): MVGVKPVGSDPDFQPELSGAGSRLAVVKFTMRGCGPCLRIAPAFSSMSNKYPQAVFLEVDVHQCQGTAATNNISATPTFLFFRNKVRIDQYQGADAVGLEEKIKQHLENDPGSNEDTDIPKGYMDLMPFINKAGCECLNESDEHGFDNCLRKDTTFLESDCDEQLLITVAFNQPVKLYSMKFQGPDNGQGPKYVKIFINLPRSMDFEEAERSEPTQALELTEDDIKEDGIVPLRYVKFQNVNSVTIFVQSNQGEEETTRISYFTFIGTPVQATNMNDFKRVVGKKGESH
# Sequence of UniProt O95801 (O95801 whole entry, looked up): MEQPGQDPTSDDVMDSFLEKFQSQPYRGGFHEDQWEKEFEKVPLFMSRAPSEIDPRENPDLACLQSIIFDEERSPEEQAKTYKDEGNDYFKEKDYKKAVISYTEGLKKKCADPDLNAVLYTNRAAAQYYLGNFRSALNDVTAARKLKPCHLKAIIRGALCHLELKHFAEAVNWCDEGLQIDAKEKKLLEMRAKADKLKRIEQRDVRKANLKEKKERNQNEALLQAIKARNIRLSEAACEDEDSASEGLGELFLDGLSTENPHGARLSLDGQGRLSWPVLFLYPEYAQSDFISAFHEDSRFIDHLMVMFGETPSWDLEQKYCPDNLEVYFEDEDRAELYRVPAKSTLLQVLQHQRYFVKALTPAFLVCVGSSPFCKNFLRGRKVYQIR
# Sequence of UniProt P51809 (P51809 whole entry, looked up): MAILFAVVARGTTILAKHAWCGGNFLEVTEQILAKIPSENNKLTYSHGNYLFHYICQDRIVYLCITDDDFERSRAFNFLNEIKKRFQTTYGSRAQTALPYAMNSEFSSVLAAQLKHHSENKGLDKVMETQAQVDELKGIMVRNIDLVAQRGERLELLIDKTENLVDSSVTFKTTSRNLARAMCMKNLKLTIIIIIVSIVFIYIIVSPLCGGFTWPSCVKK
# Sequence of UniProt O75674 (O75674 whole entry, looked up): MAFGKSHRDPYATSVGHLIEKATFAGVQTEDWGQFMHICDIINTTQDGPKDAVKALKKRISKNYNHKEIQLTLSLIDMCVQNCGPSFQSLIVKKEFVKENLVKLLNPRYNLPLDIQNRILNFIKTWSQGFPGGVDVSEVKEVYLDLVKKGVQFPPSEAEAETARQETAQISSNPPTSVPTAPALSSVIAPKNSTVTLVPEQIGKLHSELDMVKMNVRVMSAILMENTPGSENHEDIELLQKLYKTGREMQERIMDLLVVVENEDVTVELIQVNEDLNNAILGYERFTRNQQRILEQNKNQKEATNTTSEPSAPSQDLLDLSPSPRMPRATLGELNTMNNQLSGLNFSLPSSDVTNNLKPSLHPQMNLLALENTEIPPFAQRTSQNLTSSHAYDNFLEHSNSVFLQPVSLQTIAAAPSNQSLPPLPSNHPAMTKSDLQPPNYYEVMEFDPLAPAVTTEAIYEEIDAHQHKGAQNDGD
# Sequence of UniProt Q9Y5K5 (Q9Y5K5 whole entry, looked up): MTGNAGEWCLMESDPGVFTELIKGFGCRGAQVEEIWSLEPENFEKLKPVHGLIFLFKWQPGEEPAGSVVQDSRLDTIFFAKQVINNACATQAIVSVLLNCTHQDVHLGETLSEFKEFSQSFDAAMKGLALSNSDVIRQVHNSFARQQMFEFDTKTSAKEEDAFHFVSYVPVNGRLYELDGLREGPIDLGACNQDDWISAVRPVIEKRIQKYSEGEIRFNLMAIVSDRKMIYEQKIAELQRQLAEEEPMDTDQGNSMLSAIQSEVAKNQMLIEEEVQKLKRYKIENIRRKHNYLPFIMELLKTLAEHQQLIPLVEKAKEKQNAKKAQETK
# Sequence of UniProt Q6PID6 (Q6PID6 whole entry, looked up): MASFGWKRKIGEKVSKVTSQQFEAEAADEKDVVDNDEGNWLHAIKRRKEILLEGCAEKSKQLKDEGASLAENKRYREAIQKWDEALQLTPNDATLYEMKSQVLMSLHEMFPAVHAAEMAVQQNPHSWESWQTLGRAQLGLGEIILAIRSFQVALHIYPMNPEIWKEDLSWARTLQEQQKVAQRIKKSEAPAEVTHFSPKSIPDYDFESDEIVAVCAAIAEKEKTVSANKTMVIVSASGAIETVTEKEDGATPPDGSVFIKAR
# Sequence of UniProt Q8N4H5 (Q8N4H5 whole entry, looked up): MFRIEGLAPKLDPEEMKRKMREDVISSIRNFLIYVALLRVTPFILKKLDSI
row,Target,log2 fold change
1,TOM1L1 (UniProt O75674),0.019
2,USP48 isoform 8 (UniProt Q86UV5),0.114
3,TTC4 (UniProt O95801),0.094
4,VDAC1 (UniProt C9JI87),0.277
5,UCHL5 isoform 3 (UniProt Q9Y5K5),0.047
6,TXNL1 (UniProt O43396),-0.012
7,TMEM177 (UniProt Q53S58),0.058
8,USP25 isoform 3 (UniProt Q9UHP3),0.007
9,UBE2E3 (UniProt Q969T4),0.063
10,TMEM263 (UniProt Q8WUH6),0.093
11,UFD1 isoform 1 (UniProt Q92890),0.001
12,VAMP7 (UniProt P51809),-0.02
13,VPS8 (UniProt Q8N3P4),0.005

# Compound: C/C(=N\NC(=O)C1=CC(=CC=C1)S(=O)(=O)N2CCOCC2)/C3=C(C=CC(=C3)Cl)O
# Test: as above
# In short: as §1
row,Target,log2 fold change
1,TRAPPC8 (UniProt Q9Y2L5),0.118
2,TOMM5 isoform 2 (UniProt Q8N4H5),0.063
3,TTC33 (UniProt Q6PID6),-0.035
4,TSFM (UniProt P43897),-0.004
5,XPO6 (UniProt Q96QU8),0.056
6,VPS35L (UniProt Q7Z3J2),-0.004
7,UBE4B isoform 4 (UniProt O95155),0.026
8,TOP2A isoform 4 (UniProt P11388),-0.124
9,TMEM128 (UniProt Q5BJH2),0
10,WASH2P (UniProt Q6VEQ5),-0.02
11,UTP3 (UniProt Q9NQZ2),-0.076
12,UGDH (UniProt O60701),0.134
13,WDR43 (UniProt Q15061),-0.003
14,TNFRSF10A (UniProt O00220),-0.05
15,XPOT (UniProt O43592),0.069
16,VPS33A (UniProt Q96AX1),0.035
17,VPS13B (UniProt Q7Z7G8),0.024
18,TMEM63B (UniProt Q5T3F8),0.063

row,Target,log2 fold change
1,U2AF2 (UniProt P26368),0.045
2,TMEM120A (UniProt Q9BXJ8),0.109
3,TXN2 (UniProt Q99757),-0.022
4,TOM1 isoform 2 (UniProt O60784),0.014
5,VPS33B (UniProt Q9H267),0.093
6,TOM1L1 (UniProt O75674),-0.009
7,USP48 isoform 8 (UniProt Q86UV5),0.186
8,TTC4 (UniProt O95801),0.081
9,VDAC1 (UniProt C9JI87),-0.05
10,UCHL5 isoform 3 (UniProt Q9Y5K5),0.106
11,TXNL1 (UniProt O43396),0.096
12,TMEM177 (UniProt Q53S58),0.044
13,USP25 isoform 3 (UniProt Q9UHP3),0.086
14,UBE2E3 (UniProt Q969T4),0.112
15,TMEM263 (UniProt Q8WUH6),0.024
16,UFD1 isoform 1 (UniProt Q92890),0.019
17,VAMP7 (UniProt P51809),0.003
18,VPS8 (UniProt Q8N3P4),0.036

# Compound: C1=CC(=C(C=C1Cl)C2=NC3=NC=CN=C3C(=N2)NC4=CC=NC=C4)F
# Test: as above
# In short: as §1
row,Target,log2 fold change
1,TRAPPC8 (UniProt Q9Y2L5),-0.012
2,TOMM5 isoform 2 (UniProt Q8N4H5),0.378 (active)
3,TTC33 (UniProt Q6PID6),0.019
4,TSFM (UniProt P43897),0.302
5,XPO6 (UniProt Q96QU8),-0.465 (active)
6,VPS35L (UniProt Q7Z3J2),-0.072
7,UBE4B isoform 4 (UniProt O95155),0.041
8,TOP2A isoform 4 (UniProt P11388),-0.429
9,TMEM128 (UniProt Q5BJH2),0.06
10,WASH2P (UniProt Q6VEQ5),-0.084
11,UTP3 (UniProt Q9NQZ2),-0.748
12,UGDH (UniProt O60701),0.128
13,WDR43 (UniProt Q15061),0.008
14,TNFRSF10A (UniProt O00220),-0.023
15,XPOT (UniProt O43592),0.005
16,VPS33A (UniProt Q96AX1),-0.054
17,VPS13B (UniProt Q7Z7G8),0.028
18,TMEM63B (UniProt Q5T3F8),-0.024

row,Target,log2 fold change
1,U2AF2 (UniProt P26368),-0.013
2,TMEM120A (UniProt Q9BXJ8),0.174
3,TXN2 (UniProt Q99757),0.093
4,TOM1 isoform 2 (UniProt O60784),0.107
5,VPS33B (UniProt Q9H267),-0.039
6,TOM1L1 (UniProt O75674),-0.003
7,USP48 isoform 8 (UniProt Q86UV5),0.14
8,TTC4 (UniProt O95801),0.016
9,VDAC1 (UniProt C9JI87),0.095
10,UCHL5 isoform 3 (UniProt Q9Y5K5),0.415
11,TXNL1 (UniProt O43396),0.009
12,TMEM177 (UniProt Q53S58),0.03
13,USP25 isoform 3 (UniProt Q9UHP3),0.02
14,UBE2E3 (UniProt Q969T4),0.152
15,TMEM263 (UniProt Q8WUH6),0.024
16,UFD1 isoform 1 (UniProt Q92890),0.051
17,VAMP7 (UniProt P51809),0.077
18,VPS8 (UniProt Q8N3P4),0.017
